Assay results from ChEMBL document CHEMBL3988442, “University of Dundee, Small-Polar-MMV Screening Library” (2021).
About 900 (1.7%) of roughly 53,000 compounds showed an effect of 50% or more. The sample holds strong results, similar compounds and a random draw of the others, so the mix is not that of the screen.

System: Mycobacterium tuberculosis
Assay: Cornell - Phenotypic assay to identify agents that inhibit growth of Mycobacterium tuberculosis
Format: functional
Design: scale not given: direction of the effect not stated beside the values
Conditions: 10 mM as filed; unlikely as a test dose

In order of rising “Percent Effect” value:
1. COc1cc(OC)cc(-c2noc(CN)n2)c1  -71.7%
2. CN1CCOC(C)(C(=O)Nc2nccs2)C1 (stereo not given)  -67.22%
3. O=C(O)CN1CCOCC(Cc2ccc(Cl)cc2)C1 (stereo not given)  -49.54%
4. O=C1CCC(=O)N1c1nn(Cc2ccccc2)cc1Cl  -38.92%
5. NC(=O)C1CCCN(c2ccc(CNC(=O)c3cnsn3)cc2)C1 (stereo not given)  -38.73%
6. Cn1cc(NS(=O)(=O)c2ccc(OC(F)(F)F)cc2)ccc1=O  -35.35%
7. COCCN1CCN(Cc2nc(-c3ccoc3)no2)CC1  -27.89%
8. CN(C)c1ncc(NC(=O)N2CCC(CN3CCCC3)C2)cn1 (stereo not given)  -23.44%
9. Cn1nccc1-c1ncc(-c2cc(C(=O)O)n(CC3CC3)c2)cn1  -21.93%
10. CN(CC(=O)Nc1ccon1)S(=O)(=O)c1cc(Cl)ccc1Cl  -21.56%
11. NC(=O)C1CCCN(c2ccc(CNC(=O)c3csnn3)cc2)C1 (stereo not given)  -20.12%
12. COc1c(C2CCCN2Cc2nc(C3CC3)no2)c(C)nn1C (stereo not given)  -19.26%
13. NC(=O)CN1CCCCC1c1nc(N)ncc1-c1cccc(F)c1 (stereo not given)  -18.13%
14. O=S(=O)(Nc1cnc(N2CCOCC2)nc1)c1ccc(Cl)cc1  -17.06%
15. CCc1csc(CNc2nc3c(s2)c(C)nn3C)n1  -15.98%
16. CCc1ncc2c(n1)CN(Cc1nc(-c3ccco3)oc1C)CC2  -14.23%
17. Cc1cccc(CN2CCC(C3Nc4ccccc4S(=O)(=O)N3)CC2)n1 (stereo not given)  -13.88%
18. CN1CC(=O)N(c2cccc(F)c2)CC12CCNC2 (stereo not given)  -13.58%
19. COc1ccc(Cc2c(O)nc(SC)n(-c3ccccc3)c2=O)cc1  -12.72%
20. Cc1nnc(NCc2ccc(N3CCC(CO)CC3)cc2)c(C#N)c1C  -12.64%
21. COCC1COCCC12CCN(C(=O)COc1ccccc1C)CC2 (stereo not given)  -10.81%
22. O=S(=O)(Nc1cnc(N2CCCC2)nc1)c1ccc(F)cc1F  -10.3%
23. O=S(=O)(c1ccc(F)c(F)c1)n1cc(Cl)cn1  -7.033%
24. CNC(=O)COc1ccc(CNCc2c(C)nn(C)c2N(C)C)cc1  -6.953%
25. Cc1cc(C(=O)NCCN2CCCc3ccccc32)[nH]n1  -6.129%
26. CCCNc1ccc(C(=O)NCCc2cccc(Cl)c2)cn1  -5.958%
27. Cc1ccc(S(=O)(=O)c2ncccc2CN2CCCC2)cc1  -5.255%
28. CC(C)COC(=O)N1CC(=O)N(Cc2ccc(Cl)cc2)CC(O)C1 (stereo not given)  -5.11%
29. CC(C)Nc1nc2c(s1)C(=O)CN(CC1CC1)C2  -4.506%
30. CSCCC(NC(N)=O)C(=O)NCc1c(C)nn(-c2ccccc2)c1C (stereo not given)  -4.034%
31. O=C(Cc1nc(-c2ccncc2)n[nH]1)N1CCOCC1  -3.393%
32. CC(C)N1CC[C@@](C)(O)[C@H](n2ccc(=O)[nH]c2=O)C1  -3.084%
33. CCS(=O)(=O)N1CCC2(CC1)CN(c1cccnc1)C(=O)CO2.O=C(O)C(F)(F)F  -1.862%
34. CC1(Cc2ccc(F)cc2)Cc2cc(C(=O)NCCO)ccc2O1 (stereo not given)  0.603%
35. COc1ccccc1CNC(=O)CN(C)C(C)c1ccncn1 (stereo not given)  1.408%
36. COc1cccc(-c2nc(C)c(C(=O)N[C@H](CO)CCSC)s2)c1  3.237%
37. CCc1c(O)nc(SCC(=O)N(CC)CC)n(C(C)CC)c1=O (stereo not given)  4.731%
38. COc1cccc(-c2nc(C)c(C(=O)N[C@@H](CCSC)C(=O)O)s2)c1  4.928%
39. CS(=O)(=O)NCc1ncn2c1CN(C(=O)C1CCCO1)CCC2 (stereo not given)  5.323%
40. Cc1nn(C)c2nc(NCCCN3CCCC(CO)C3)sc12 (stereo not given)  5.889%
41. OC1(CNCCc2csc(-c3cccnc3)n2)CCNC1 (stereo not given)  6.154%
42. COc1ccc(CNC(=O)c2ccc(Br)cn2)cc1  8.291%
43. CCOc1ccc(Cc2c(O)nc(SC)n(-c3ccccc3)c2=O)cc1  8.957%
44. CS(=O)(=O)N1CCN(C(=O)c2cc(-c3ccco3)cs2)CC1  10.89%
45. N#CC1COCCN1C(=O)c1ccc2[nH]ccc2c1 (stereo not given)  10.98%
46. CCc1nn(-c2cc(Oc3cccc(C)c3)nc(C)n2)c(N)c1C#N  11.01%
47. O=C1C(CS(=O)(=O)Nc2ccc(Cl)cc2)=NC(=O)n2cccc21  11.65%
48. Cc1nn(C)c(C)c1-c1ccc(=O)n(C(C)C(=O)NC2CC2)n1 (stereo not given)  11.69%
49. CC(C)(C)c1noc(CN2CCCc3cc(OC(F)(F)F)ccc32)n1  12.22%
50. CCn1c(N)nc2cc(C(=O)N(C)Cc3cc(C(C)(C)C)n[nH]3)cnc21  12.68%
51. CCn1nc(C)c2c1cnn2CC(=O)N1CCN(C)CC1  13.07%
52. CCc1c(O)nc(SCC(=O)c2ccccc2)n(-c2ccccc2)c1=O  13.57%
53. Cc1ccc(F)cc1S(=O)(=O)Nc1cnc(N2CCCC2)nc1  13.98%
54. COc1cncc(-n2nc(C)c(CC(C)=O)c2C)c1  14.09%
55. Cc1nn2cc(CNc3nccc(CCC(F)(F)F)n3)nc2s1  14.28%
56. COCc1noc(CN2C[C@H](NS(C)(=O)=O)[C@@H](C3CC3)C2)n1  15.5%
57. O=C(NCCN1CCNC1=O)c1cc(-c2ccc(O)cc2)n[nH]1  15.58%
58. CCc1ccc(NC(=O)c2ncc(C(N)=O)cc2Cl)cc1F  15.72%
59. CCCNC(=O)Cn1c(-n2nc(C)cc2C)nc(CCC)cc1=O  16.57%
60. O=C1C(CS(=O)(=O)Nc2ccc(Br)cc2)=NC(=O)n2cccc21  17.38%
61. Cc1ccc(S(=O)(=O)N(C)CC(N)=O)c(Cl)c1  18.08%
62. CSc1nc(O)c(Cc2ccccc2)c(=O)n1-c1ccccc1  18.81%
63. O=C(NCCc1cccc(F)c1)C1(n2cnnn2)CCCCC1  18.95%
64. CC(C)(C)n1cc(NC(=O)C2CN(Cc3ccccc3)CCO2)cn1 (stereo not given)  19.34%
65. CCCc1cc(=O)n(CC(=O)NC(C)C)c(-n2nc(C)cc2C)n1  19.53%
66. Cl.NC(Cc1nc(-c2ccccc2)no1)c1ccccc1 (stereo not given)  19.6%
67. Cc1csc(CNc2nc3c(s2)c(C)nn3C)n1  21.44%
68. CCc1ncc(S(C)(=O)=O)c(C2CCCNC2)n1 (stereo not given)  21.49%
69. CN(CCOc1cccc(F)c1)CC(=O)Nc1ccncc1  22.43%
70. N#Cc1c(Cl)nsc1NCc1ccc(N2CCSCC2)cc1  23.04%
71. Cc1nn(C)c2nc(NC3CCNCC3)sc12  23.18%
72. CN(C)c1ncc(NS(=O)(=O)c2ccc(OC(F)(F)F)cc2)cn1  23.91%
73. CCc1ccc(S(=O)(=O)Nc2cnc(N3CCOCC3)nc2)cc1  24.89%
74. COc1ncc(C(=O)NCc2ccc(Br)cc2)cn1  25.41%
75. O=C(NCCc1c[nH]c2ccccc12)C1(n2cnnn2)CCCCC1  25.7%
76. COc1ccc(Cl)cc1S(=O)(=O)N(C)CC(N)=O  28.08%
77. COc1ccc(Cl)cc1S(=O)(=O)N(C)CC(=O)Nc1ccccc1  28.1%
78. CCc1c(O)n(C(C)CC)c(SCC(=O)c2ccccc2)nc1=O (stereo not given)  28.35%
79. CN(CC(=O)Nc1cccc(F)c1)Cc1nc(N)nc(N(C)C)n1  30.17%
80. Cc1nn(C)cc1C1CC(=O)Nc2c1cnn2C (stereo not given)  30.3%
81. CC(C)C(=O)NCCCNC(=O)Nc1cc(-c2ccccc2)ns1  30.68%
82. Cc1cn([C@H]2CCNC[C@]2(C)O)c(=O)[nH]c1=O  34.03%
83. N#Cc1c(Cl)nsc1NCc1ccc(N2CCC(CO)CC2)cc1  51.2%
84. O=C(NCCN1CCc2ccccc21)c1cc(-c2ccc(O)cc2)n[nH]1  53.46%
85. Cc1cn([C@@H]2CC3(CCNCC3)OC[C@@]2(C)O)c(=O)[nH]c1=O  56.73%
86. O=S(=O)(Nc1cnc(N2CCOCC2)nc1)c1ccc(C(F)(F)F)cc1  57.68%
87. CC(C)c1ccc(NS(=O)(=O)CC2=NC(=O)n3cccc3C2=O)cc1  59.8%
88. CCCc1cc(=O)n(CC(=O)NCCOC)c(-n2nc(C)cc2C)n1  61.91%
89. COc1cc(OC)cc(-c2noc(CC(N)c3ccccc3)n2)c1 (stereo not given)  63.98%
90. CCc1c(O)nc(SCC(=O)Nc2ccccc2)n(C(C)CC)c1=O (stereo not given)  65.15%
91. O=C(NCCc1c[nH]c2ccc(F)cc12)C1(n2cnnn2)CCCCC1  65.5%
92. CN(C)c1ncc(-c2cc(C(=O)O)n(CC3CC3)c2)cn1  80.35%
93. N#Cc1c(Cl)nsc1NCc1ccc(N2CCCC(C(N)=O)C2)cc1 (stereo not given)  80.86%
94. CCc1nc(CNc2nc3c(s2)c(C)nn3C)cs1  82.51%
95. COC(=O)[C@H](CCSC)NC(=O)Cc1c(C)nn(-c2ccccc2)c1C  83.92%
96. COC(=O)C(CCSC)NC(=O)Cc1c(C)nn(-c2ccccc2)c1C (stereo not given)  87.19%
97. Cc1nc(CNc2nc3c(s2)c(C)nn3C)cs1  88.41%
98. O=S(=O)(Nc1cnc(N2CCCC2)nc1)c1ccc(OC(F)(F)F)cc1  94.98%
99. COC(=O)c1ccc(C(=O)NCc2ccc(Br)cc2)cn1  95.13%
100. CCc1c(O)nc(SC(C)CC)n(-c2ccccc2)c1=O (stereo not given)  96.76%
101. CCCSc1nc(O)c(CC)c(=O)n1-c1ccccc1  98.89%
102. O=S(=O)(Nc1cnc(N2CCCC2)nc1)c1ccc(C(F)(F)F)cc1  101.9%
103. CN(CCS(=O)(=O)c1cc(Cl)ccc1Cl)CC(N)=O  108.8%
104. CN(CCS(=O)(=O)c1cc(Cl)ccc1Cl)CC(=O)Nc1cccc(F)c1  108.9%
105. CN(CCS(=O)(=O)c1cc(Cl)ccc1Cl)CC(=O)Nc1ccc(F)cc1  110.1%
